Values without a mark were called inactive. No rule for the calls is given here.

This assay deals with Pantothenate synthetase (Mycobacterium tuberculosis (strain ATCC 25618 / H37Rv)) (UniProt P9WIL5). In words: Coupled enzyme confirmation of inhibitors against recombinant Mtb PanC (AID 375).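 Also: 0% = full reaction with vehicle and 100% = no enzyme background.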 As to conditions: coupled enzyme assay; at 10 µM, active compounds read high.
Sequence of Pantothenate synthetase (Mycobacterium tuberculosis (strain ATCC 25618 / H37Rv)) (P9WIL5 whole entry, looked up): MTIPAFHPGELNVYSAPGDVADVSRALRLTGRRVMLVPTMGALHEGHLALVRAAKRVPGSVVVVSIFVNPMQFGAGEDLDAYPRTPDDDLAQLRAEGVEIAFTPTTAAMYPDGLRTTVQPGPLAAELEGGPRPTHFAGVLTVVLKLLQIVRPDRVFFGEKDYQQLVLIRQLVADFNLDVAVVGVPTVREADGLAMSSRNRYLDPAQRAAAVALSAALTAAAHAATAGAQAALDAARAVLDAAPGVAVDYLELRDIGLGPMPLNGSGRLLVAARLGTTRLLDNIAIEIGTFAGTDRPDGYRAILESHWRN
As usually defined, the inhibition is how much of the control response was suppressed. Regarding `O=C(CN1C(=O)NC2(CCCCC2)C1=O)Nc1ccc(S(=O)(=O)N2CCOCC2)cc1`, the inhibition is 5%.

Turning to `NC(N)=NS(=O)(=O)c1ccc(N)cc1`, the inhibition is 0%.

On to `Cc1noc(C)c1COc1cccc(C(=O)Oc2ccc3c(c2)OCO3)c1`, for which the inhibition is 0%.

As for `CCOC(=O)CSc1nn(C)c(=S)s1`, the inhibition is 6%.

`O=c1[nH]c2c(s1)C(c1ccco1)C1C3CCC(C3)C1S2` (stereo not given): the inhibition was 0%.

For `O=C(O)CN1C(=O)C2(OCCCO2)c2ccccc21`, the inhibition was 0%.

`Cc1ccccc1-n1nc(C)c2cc(C(=O)NCc3cccnc3)sc21`: the inhibition was 0%.

Turning to `CC(C)NC(=O)CSCc1ccccc1Cl`, the inhibition was 13%.

Regarding `COCCCNC(=O)C1CCN(C(=O)Nc2ccc(Cl)cc2)CC1`, the inhibition was 0%.

For the compound `CCOc1ccc(N(CC(=O)Nc2cccc(OC)c2)S(=O)(=O)c2c(C)noc2C)cc1`, the inhibition is 11%.

On to `O=C(Cn1c(-c2cncs2)nc2ccccc21)NC1CCCC1`, for which the inhibition is 0%.

Regarding `Cc1nc2sccn2c(=O)c1CCN1CCC(=C(c2ccc(F)cc2)c2ccc(F)cc2)CC1`, the inhibition is 0%.

`O=C(O)CCC(=O)Nc1ccc(S(=O)(=O)Nc2nccs2)cc1`: the inhibition was 0%.

Regarding `Cc1nnc(SC(=O)N2c3ccccc3Sc3ccccc32)s1`, the inhibition is 6%.

With `Cc1ccc(S(=O)(=O)NCC(=O)OCN2C(=O)c3ccccc3C2=O)cc1`, the inhibition is 4%.

Consider `COc1ccc(C(=O)NCC(=O)NC2=NCCS2)cc1`, for which the inhibition was 0%.

Consider `CN1CCN(C(=O)c2cnn3c(C(F)F)cc(C4CC4)nc23)CC1`, for which the inhibition was 6%.

As for `CC(NC(=O)COc1ccccc1)C(=O)NC1=NCCS1` (stereo not given), the inhibition was 0%.

In the case of `Cc1nc2c(-c3ccccc3)c(C)nn2c(C)c1CCC(=O)O`, the inhibition is 0%.

For `CCOC(=O)c1c(C)c(C(=O)NCC2CCCO2)c(C)n1C` (stereo not given), the inhibition is 7%.

On to `Cc1n[nH]c(C)c1S(=O)(=O)N1CCCCCC1`, for which the inhibition is 0%.

For the compound `c1ccc(-c2cn3c4c(sc3n2)CCCC4)cc1`, the inhibition was 3%.

In the case of `COCCNC(=O)Cn1nc(C(F)(F)F)c(Br)c1C`, the inhibition was 0%.

Turning to `CCOc1ccc(NC(=O)CN(c2cc(C)cc(C)c2)S(=O)(=O)c2c(C)noc2C)cc1`, the inhibition is 7%.

As for `COc1cc(N2C(=O)CSC23C(=O)Nc2ccccc23)cc(OC)c1OC` (stereo not given), the inhibition was 0%.

Regarding `CC1=C(C(=O)NC2CCCC(C)C2C)C2(CCCCC2)OC1=O` (stereo not given), the inhibition was 0%.

As to `C/C(N)=C(/C#N)C(=O)COC(=O)c1cc(C)n(-c2ccc(F)cc2)c1C`, the inhibition is 2%.

Turning to `CCOC(=O)N1CCC(Nc2nc3ccccc3n3cnnc23)CC1`, the inhibition is 10%.

For the compound `Cc1cc(C)nc(N2CCC(C(=O)NCc3cccc(C(F)(F)F)c3)CC2)n1`, the inhibition is 3%.

`c1ccc(-c2oc3ncnc(NCCN4CCOCC4)c3c2-c2ccccc2)cc1`: the inhibition was 4%.

On to `Cc1cccc(-c2c3c(=O)n(C)c(=O)n(C)c3cn2-c2ccc(O)cc2)c1`, for which the inhibition is 0%.

`Cc1c(N=C2SCC(=O)N2c2c(C)n(C)n(-c3ccccc3)c2=O)c(=O)n(-c2ccccc2)n1C`: the inhibition was 3%.

As for `CC(C)C(c1nnnn1C1CCCC1)N1CCN(C(=O)c2ccco2)CC1` (stereo not given), the inhibition was 3%.

For the compound `Cc1cc(Nc2ccc(C(=O)O)cc2)n2nc(C)nc2n1`, the inhibition is 7%.

On to `Cn1c(=O)c2c(nc(SCCCC#N)n2Cc2c(F)cccc2Cl)n(C)c1=O`, for which the inhibition was 0%.

For the compound `Cc1c(NC(=O)c2nn(C)c(=O)c3ccccc23)c(=O)n(-c2ccccc2)n1C`, the inhibition is 0%.

For the compound `Cc1ccc(C)c(N2CCN(C(=O)c3cc4ccccn4n3)CC2)c1`, the inhibition is 0%.

Turning to `COc1cccc2cc(C(=O)Nc3cccnc3N3CCOCC3)c(=O)oc12`, the inhibition is 0%.

`COC(=O)Nc1ccc(C)cc1NC(=O)OC`: the inhibition is 2%.

As for `CC12CN3CC(C)(CN(C1)C3c1cc(Br)ccc1O)C2=O` (stereo not given), the inhibition is 0%.
